The list is not random: actives were taken first. Their share in the collection is about 4%.
TWEAK-Fn14 inh: inhibitors of TWEAK-Fn14 signaling, primary screen, luciferase reporter cells, uHTS; TWEAK-stimulated Fn14 reporter cells, luciferase luminescence, 8 h; inhibition, % at 10 µM; 2% of 360,000 active; in the data active = inhibition above about 50%
Peg3 promoter: Peg3 promoter-driven luciferase inhibitors, primary screen, cell-based, HeLa, luciferase luminescence; HeLa PEG-Prom luciferase reporter, overnight; inhibition, % at 20 µM; 1.7% of 360,000 active;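 active = inhibition of at least 50% at 20 µM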
TROY NFkB inh: inhibitors of TROY-driven NF-kB signaling, primary screen, Q293 LMP1-TROYcd cells, NF-kB luciferase, uHTS; Q293 LMP1-TROYcd NF-kB luciferase reporter, 4 h; inhibition, % at 10 µM; 0.98% of 360,000 active;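 active = compounds whose plate-normalised and pattern-corrected inhibition of the luciferase reporter signal at the single screening dose is 50% or more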
KKLEB tox: cytotoxicity in KKLEB CF airway cells, primary screen, cytotoxicity control for CF NF-kB inhibitor project, cell-based, uHTS, fluorescence assay plates | KKLEB CF airway cells viability, ATPlite luminescence, overnight; active compounds read low; cells stimulated with P. aeruginosa culture filtrate | activity change (cytotoxicity), % at 5 µM | 0.36% of 360,000 active | AID 602141, 2011;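 active = corrected activity change at or below -50% at 5 µM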
CF NFkB inh: inhibitors of PAF-induced NF-kB signaling, primary screen, cell-based, GFP fluorescence, uHTS | KKLEB NF-kB-GFP reporter, GFP fluorescence overnight | inhibition, % at 5 µM | 0.86% of 360,000 active;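 active = at least 50% inhibition at 5 µM, scaled per plate between neutral and stimulator controls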;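 note: PAF is a Pseudomonas aeruginosa culture filtrate used as stimulus; plate controls were PAF-stimulated DMSO wells for no effect and unstimulated DMSO wells for full effect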
HIF-2a block: HIF-2a reporter inhibitors, primary screen, luminescence, 786-0 RCC cells | 786-0 RCC cells HIF-2a reporter, luciferase luminescence, overnight | inhibition, % at 18.8 µM | 0.72% of 360,000 active | AID 624352, 2012;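 active = inhibition of the luminescence signal of 40% or more relative to plate controls, in a single-dose primary screen at 18.75 µM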
Mdm2 MdmX conf: retested Mdm2-MdmX interaction blockers, confirmation, cell-based, luminescence, single concentration, set 2; 99% of 740 active; AID 504601, 2011; SaOS-2 split-luciferase Mdm2/MdmX complementation; shares compounds with HIF-2a block; inhibition, % at 8 µM;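 active = mean inhibition of the luminescence signal across two replicates at or above 26 percent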
Target sequence (O15151 whole entry, looked up): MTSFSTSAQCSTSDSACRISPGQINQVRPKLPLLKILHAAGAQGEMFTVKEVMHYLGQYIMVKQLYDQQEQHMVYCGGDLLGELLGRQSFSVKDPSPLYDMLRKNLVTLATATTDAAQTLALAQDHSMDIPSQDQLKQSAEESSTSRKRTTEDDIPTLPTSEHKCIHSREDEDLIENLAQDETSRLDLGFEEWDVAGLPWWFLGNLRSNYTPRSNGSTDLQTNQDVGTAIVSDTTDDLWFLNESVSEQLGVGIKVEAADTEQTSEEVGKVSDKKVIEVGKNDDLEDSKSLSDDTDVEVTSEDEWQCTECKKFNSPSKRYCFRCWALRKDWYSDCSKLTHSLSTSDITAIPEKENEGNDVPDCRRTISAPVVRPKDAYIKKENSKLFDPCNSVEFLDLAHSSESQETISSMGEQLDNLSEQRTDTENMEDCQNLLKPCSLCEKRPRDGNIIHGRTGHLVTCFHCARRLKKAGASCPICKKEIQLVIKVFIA
Target sequence (Q00987 whole entry, looked up): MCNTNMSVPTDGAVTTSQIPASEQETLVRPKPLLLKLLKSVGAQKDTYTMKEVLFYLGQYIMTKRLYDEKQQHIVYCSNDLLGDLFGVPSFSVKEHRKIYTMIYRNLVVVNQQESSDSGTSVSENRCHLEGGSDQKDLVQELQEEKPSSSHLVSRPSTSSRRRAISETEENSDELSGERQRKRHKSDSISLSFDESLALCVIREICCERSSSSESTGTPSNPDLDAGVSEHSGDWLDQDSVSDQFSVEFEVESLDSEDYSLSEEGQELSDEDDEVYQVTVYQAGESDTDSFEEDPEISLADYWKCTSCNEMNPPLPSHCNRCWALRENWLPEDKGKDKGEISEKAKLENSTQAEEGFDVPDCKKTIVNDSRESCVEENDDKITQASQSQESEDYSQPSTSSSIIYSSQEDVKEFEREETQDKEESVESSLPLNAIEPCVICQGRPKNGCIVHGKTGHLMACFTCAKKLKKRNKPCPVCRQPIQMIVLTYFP
HIF-2a inh conf: HIF-2a reporter inhibitor retest, confirmation, luminescence, 786-0 RCC cells; AID 651580, 2012; 56% of 1,800 active; inhibition, % at 18.8 µM; shares compounds with HIF-2a block; HIF-2a luciferase reporter luminescence, overnight;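 active = mean inhibition across four replicates of at least 40 percent at the single tested concentration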
HIF-1a counter: HIF-1a luciferase reporter signal reduction – MiaPaCa-2 cells, single concentration, counter-screen for HIF-2a inhibitor project, confirmation. shares compounds with HIF-2a block. MiaPaCa-2 HIF-1a luciferase reporter, desferoxamine, overnight. inhibition, % at 18.8 µM. 72% of 1,800 active. AID 651589, 2012;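 active = mean inhibition of the reporter signal across four replicates at the single tested dose of 50% or more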
* hit, by the source's call; x = no result shown.

SMILES | TWEAK-Fn14 inh | Peg3 promoter | TROY NFkB inh | KKLEB tox | CF NFkB inh | HIF-2a block | HIF-2a inh conf | HIF-1a counter | others
O=C(Nc1ccc(N2CCN(C(=O)c3cccs3)CC2)cc1)c1ccco1 | -1 | -23 | -4 | 8 | 4 | -28 | x | x
Cn1c(=O)[nH]c(=O)c2[nH]c(N(Cc3ccccc3)Cc3ccccc3)nc21 | 5 | 24 | -6 | 1 | -3 | 41* | 11 | -7
CCOc1ccc(S(=O)(=O)NCC(=O)NC2CCCCC2)cc1 | 4 | 11 | -16 | 12 | -37 | 11 | x | x
NC(N)=N/N=C/c1ccc(OCc2ccccc2Cl)cc1 | -14 | 103* | 7 | -18 | 3 | 93* | -16 | 106*
Cc1cccc(C(=O)Nc2ccc(C(=O)/C=C/c3ccncc3)cc2)c1 | -13 | 102* | 58* | 5 | 24 | 88* | -77 | 105*
COc1ccc(CCNC(=O)c2ccc(NC(=O)CC3SC(N4CCCC4)=NC3=O)cc2)cc1OC (configuration not stated) | -7 | 0 | -10 | 5 | 3 | 16 | x | x
COc1ccc(-c2nnc3n2N=C(C)CS3)cc1 | -1 | -8 | 16 | -6 | 11 | -2 | x | x
CN(C)CCCN(C(=O)c1cc2cc([N+](=O)[O-])ccc2s1)c1nc2cc3c(cc2s1)OCCO3 | -334 | 101* | 64* | -94* | 80* | 76* | 29 | 104*
Cc1ccc(C)c(N=Nc2ccc(O)c3ncccc23)c1 | 81* | 0 | 78* | 8 | -21 | 16 | x | x | Mdm2 MdmX conf=100*
C=C(C(=O)c1ccccc1)C(c1ccccc1)C(C)C(=O)c1ccccc1 (configuration not stated) | 51* | 38 | -14 | -13 | 0 | 81* | 45* | 96*
CC(C)c1ccc(/C=C/c2[nH]c(=O)[nH]c(=O)c2[N+](=O)[O-])cc1 | 3 | -21 | -19 | 6 | 5 | -14 | x | x
O=C(Cn1ncc(Cl)c(Cl)c1=O)N1CCOCC1 | 81* | 97* | -2 | -10 | 48 | 84* | -26 | 106*
O=C(Nc1cccc(C(F)(F)F)c1)c1csc(-c2ccncc2)n1 | -37 | -28 | -5 | 2 | -32 | -36 | x | x
Cc1ccc(C(=O)N/C(=C\c2ccccc2)C(=O)NCC2CCCO2)cc1 (configuration not stated) | 13 | 4 | 1 | -13 | 9 | 1 | x | x
C=C1CC(COc2cc(=O)oc3ccccc23)(c2ccccc2)OC1=O (configuration not stated) | 67* | 106* | 58* | -104* | 98* | 90* | 57* | 106*
Cc1ccc2nc(Cl)c(/C=N/NC(=O)[C@H]3C[C@@H]3c3ccccc3)cc2c1 | -15 | 4 | 11 | -3 | 21 | 11 | x | x
C[C@H](CO)N1C[C@H](C)[C@@H](CN(C)S(=O)(=O)c2ccc(F)cc2)Oc2c(NS(=O)(=O)c3ccccc3)cccc2C1=O | 5 | 5 | 2 | 12 | -7 | 6 | x | x
CCc1nnc(NC(=O)c2ccc(F)c(S(=O)(=O)N3CCCCC3)c2)s1 | 16 | 4 | 8 | 16 | -16 | 8 | x | x
COc1ccc(CNC(=O)[C@@H](C)NC(=O)C2CCN(C(=O)[C@@H](N)CCSC)CC2)cc1 | 0 | 0 | 1 | -7 | 15 | 12 | x | x
